Inconclusive results are not listed. Where a call stands in place of a potency, no number is given. Calls of active or inactive are those of the source. Unless noted, calls come from the whole dose curve; as a rule, active = well fitted curve in the direction sought with a large enough effect; inconclusive = small, poorly fitted or top-dose-only effect, or another doubt; inactive = no such curve, though single readings can be large; an effect the other way counts as inactive or inconclusive.
Tests used:
[1] = Validation of Assay for Modulators of Lamin A Splicing (AID 1459; active = well fitted curve in the direction sought with a large enough effect in the signal ratio; the % refers to the signal ratio;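 note: cells exposed to compound for two days before reading; ratio rise marks activators and ratio drop marks inhibitors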)
Summary of the method: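 HeLa S3 lamin A-EGFP/DsRed2 stable clone, 600 cells/well, Opti-MEM 2% FBS; compounds by pin tool; 48 hrs, 37 °C/5% CO2; Acumen 488 nm scan, objects 10-100 um; GFP/RFP intensity ratio.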

[2] = qHTS Assay for Lipid Storage Modulators (AID 1519; calls by dose curve); settings: Drosophila S3 cells, BODIPY lipid droplet/cell ratio, laser cytometry, cells loaded with oleic acid; for activity change, negative = inhibition: at 57.5 µM (top of the series)
Summary of the method: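 Cells seeded at 5,000 per well were treated with compounds over a concentration series and loaded with oleic acid (400 uM, as added). Lipid droplet fluorescence (488 nm excitation, 500-530 nm channel) was read by laser-scanning cytometry and normalized to 20 uM Triacsin C.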

[3] = target: DNA repair nuclease/redox regulator APEX1 (Homo sapiens) (UniProt P27695); test: qHTS Validation Assay for Inhibitors of the Human Apurinic/apyrimidinic Endonuclease 1 (APE1) (AID 1705;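 note: TAMRA fluorescence gain over two minutes as APE1 cuts a quenched THF abasic duplex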)
Sequence of DNA repair nuclease/redox regulator APEX1 (Homo sapiens) (P27695 whole entry, looked up): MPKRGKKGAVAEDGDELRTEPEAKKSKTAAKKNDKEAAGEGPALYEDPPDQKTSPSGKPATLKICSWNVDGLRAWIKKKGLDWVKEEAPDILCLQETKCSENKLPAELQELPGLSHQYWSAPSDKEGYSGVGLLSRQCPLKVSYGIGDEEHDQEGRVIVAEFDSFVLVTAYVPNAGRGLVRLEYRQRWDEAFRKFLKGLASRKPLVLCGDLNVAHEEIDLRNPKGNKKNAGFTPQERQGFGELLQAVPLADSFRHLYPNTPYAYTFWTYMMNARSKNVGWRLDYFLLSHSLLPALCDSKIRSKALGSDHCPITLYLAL
Summary of the method: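 qHTS, 1536-well. APE1 + cpd 15 min RT → 50 nM TAMRA/BHQ-2 THF-abasic dsDNA substrate → kinetic fluorescence, 3 reads/60 s; delta(read3−read1) = reaction progress. No-enzyme buffer = negative control.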

[4] = Counterscreen for APE1 Inhibitors: Fluorescent Dye Displacement Validation Assay (AID 1707)
Summary of the method: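 Reaction mixture of 250 nM Thiazole Orange and 50 nM double-stranded abasic-site DNA was dispensed, compounds were pin-transferred, and fluorescence was read at endpoint (480 nm ex, 540 nm em). Reduced fluorescence indicated dye displacement by DNA binding.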

[5] = target: Endonuclease 4 (Escherichia coli (strain K12)) (UniProt P0A6C1); test: Counterscreen for APE1 Inhibitors: qHTS Validation Assay for Inhibitors of Endonuclease IV (AID 1708)
Summary of the method: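 Read-out: fluorescence rise (ex 525/em 598 nm) from incision of a TAMRA/BHQ-2 double-stranded THF abasic-site substrate (50 nM), measured kinetically; third-minus-first read difference gave reaction progress. Enzyme 2 nM.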

[6] = qHTS for differential inhibitors of proliferation of Plasmodium falciparum line GB4 (AID 1816); settings: Potency: Plasmodium falciparum GB4 proliferation inhibition;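 note: parasite growth measured after 72 h incubation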; note: potency is the fitted concentration of half-maximal effect
[7] = target: Alpha-galactosidase A (Homo sapiens) (UniProt P06280); test: Counterscreen for Glucocerebrosidase Inhibitors: qHTS Assay for Human alpha-Galactosidase at pH 4.5 (AID 992)
Sequence of Alpha-galactosidase A (Homo sapiens) (P06280 whole entry, looked up): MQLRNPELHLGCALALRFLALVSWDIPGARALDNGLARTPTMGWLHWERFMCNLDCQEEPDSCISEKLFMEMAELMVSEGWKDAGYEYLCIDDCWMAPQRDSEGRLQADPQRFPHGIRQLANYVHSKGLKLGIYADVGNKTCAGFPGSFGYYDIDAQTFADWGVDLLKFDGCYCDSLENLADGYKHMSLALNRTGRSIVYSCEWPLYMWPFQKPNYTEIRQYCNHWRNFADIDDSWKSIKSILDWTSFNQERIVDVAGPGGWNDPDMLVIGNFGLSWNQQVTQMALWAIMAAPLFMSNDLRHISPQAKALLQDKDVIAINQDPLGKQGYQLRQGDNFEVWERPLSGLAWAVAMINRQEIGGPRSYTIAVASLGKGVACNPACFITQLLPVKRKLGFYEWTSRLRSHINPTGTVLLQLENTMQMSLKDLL
Summary of the method: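 Steps: enzyme (2 nM final), then compound across 0.7 nM to 77 uM, then 80 uM fluorogenic galactopyranoside substrate; incubate 20 min at room temperature; quench at pH 10; measure fluorescence at 365/440 nm.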

[8] = target: Alpha-galactosidase (Coffea arabica) (UniProt Q42656); test: Counterscreen for Glucocerebrosidase Inhibitors: qHTS Assay for Coffee Bean alpha-Galactosidase at pH 5.9 (AID 998)
Sequence of Alpha-galactosidase (Coffea arabica) (Q42656 whole entry, looked up): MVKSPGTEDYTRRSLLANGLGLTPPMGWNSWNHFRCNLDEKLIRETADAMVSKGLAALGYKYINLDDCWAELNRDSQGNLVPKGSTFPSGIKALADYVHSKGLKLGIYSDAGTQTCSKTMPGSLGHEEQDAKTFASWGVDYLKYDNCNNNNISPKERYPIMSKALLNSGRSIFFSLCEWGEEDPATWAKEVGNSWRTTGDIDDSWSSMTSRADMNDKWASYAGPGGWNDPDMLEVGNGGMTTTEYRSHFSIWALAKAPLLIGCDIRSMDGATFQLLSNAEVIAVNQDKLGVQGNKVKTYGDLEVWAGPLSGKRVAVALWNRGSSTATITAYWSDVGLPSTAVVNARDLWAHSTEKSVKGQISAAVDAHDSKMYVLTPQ
Summary of the method: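 Enzyme 2 nM + cpd (0.7 nM–77 uM titration) + 4-MU-alpha-Gal 80 uM, pH 5.9 citrate/Tween-20, RT 20 min, NaOH/glycine stop pH 10, fluor 365/440. Normalized to no-enzyme and full-activity controls; Hill-fit AC50.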

[9] = qHTS for differential inhibitors of proliferation of Plasmodium falciparum line 7G8 (AID 1815);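 note: parasite growth measured after three days of incubation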; note: potency is the fitted concentration of half-maximal effect
[10] = target: alpha-glucosidase (Oryza sativa, rice) (UniProt Q653V4); test: Counterscreen for Glucocerebrosidase Inhibitors: qHTS Assay for Rice alpha-Glucosidase at pH 5.0 (AID 997)
Summary of the method: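 Endpoint fluorogenic assay at pH 5.0: compounds (0.7 nM to 77 uM) titrated against 4 nM rice enzyme and 400 uM 4-MU-alpha-glucoside for 20 min at room temperature; NaOH/glycine stop, read ex 365/em 440 nm, Hill-fitted AC50.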

[11] = measured here: cell count channel max response
[12] = measured here: lipid channel max response

SMILES	outcome [1]	activity change, negative = inhibition [2]	max response [2, 11]	max response [2, 12]	Potency [3]	Potency [4]	Potency [5]	Potency [6]	outcome [7]	outcome [8]	Potency [9]	outcome [10]
CC12NC(Cc3ccccc31)c1ccccc12 (stereo not drawn)	inactive	-2.09% (inactive)	1.93%	-0.147%	inactive	inactive	inactive	5.01 µM (active)				
CCCN(CCC)CCc1c[nH]c2ccc(C(N)=O)cc12	inactive	1.01% (inactive)	-28.4%	-33.9%	inactive	inactive	inactive	inactive	inactive	inactive	inactive	
OC1CCCCC1N1CCC(c2ccccc2)CC1 (stereo not drawn)	inactive	6.18% (inactive)	4.61%	12.5%		inactive	inactive					
CN1C2CCC1CC(OC(c1ccccc1)c1ccccc1N)C2 (stereo not drawn)	inactive	0.575% (inactive)	-2.6%	-1.25%		inactive	inactive	5.62 µM (active)			8.91 µM (active)	
Nc1ccc(CCN2CCN(c3cccc(C(F)(F)F)c3)CC2)cc1	inactive	2.29% (inactive)	-6.99%	-6.09%	inactive	inactive			inactive	inactive	7.94 µM (active)	
O=C(O)c1cc[c]([Hg][Cl])cc1	inactive	1.37% (inactive)	-16.6%	-15.1%	inactive	inactive	inactive	2.51 µM (active)	inactive		3.16 µM (active)	inactive
